Laboratory results published in PubChem BioAssay (NCATS).
Where “and” joins values, the source holds several entries; their conditions need not be identical. Equal values may be shown once. Records with an inconclusive call do not appear. Where a call stands in place of a potency, no number is given. Calls of active or inactive are those of the source. Unless noted, calls come from the whole dose curve; as a rule, active = well fitted inhibition curve with a large enough effect; inconclusive = small, poorly fitted or top-dose-only effect; inactive = flat fitted curve, though single readings scatter. Numbered stars: 1 amine (or outer) side, 2 acyl side, 3 side chain; on linkers, the order of the positions; unused ones are H or OH. Bridge positions count the residues as written; N and C are the ends. Square brackets hold non-standard residues; d marks the D form. Peptide text beside a SMILES is read from it. * marks the point of attachment. ξ: configuration not given here. ξhTyr(3S-OH,4S-OH,3'-OSO3H) = NC(C(=O)O)[C@H](O)[C@@H](O)c1ccc(O)c(OS(=O)(=O)O)c1; Orn(4R-OH,5R-OH) = O=C([C@H](C[C@@H](O)[C@@H](O)N[*:3])N[*:1])[*:2]; X2 = CCCCCOc1ccc(-c2cc(-c3ccc(C(=O)*)cc3)no2)cc1; X3 = C[C@H]1CN([*:1])C(C(=O)[*:2])[C@H]1O; ξGln(3R-OH) = NC(=O)C[C@@H](O)C(N)C(=O)O; ξPro(4R-OH) = O=C(O)C1C[C@@H](O)CN1; ξThr(3R) = C[C@@H](O)C(N)C(=O)O

System: not listed separately
Assay: Primary qHTS to identify inhibitors of SARS-CoV-2 cell entry (AID 1645846; calls by dose curve; note: nearly all actives have a fitted effect of over 45% in size)
Conditions: SARS-CoV-2 pseudovirus cell entry assay, luminescence; activity change, negative = inhibition: at 57.1 µM (top of the series) unless noted; series mostly up to 57.1 µM
Method in brief: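 Entry measured by luciferase signal 48 h after adding SARS-CoV-2-S pseudotyped MLV particles to HEK293-ACE2 cells preincubated 1 h with compounds. Normalisation: bald particles and spike particles.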
Work on Cc1onc(-c2ccccc2)c1C(=O)N[C@@H]1C(=O)N2[C@@H]1SC(C)(C)[C@@H]2C(=O)O yielded an activity change, negative = inhibition of -25.7%. C[C@]12CC[C@@H]3c4ccc(OC(=O)c5ccccc5)cc4CC[C@H]3[C@@H]1CC[C@@H]2O gave an activity change, negative = inhibition of -3.2%. For CCOc1nc2cccc(C(=O)OCc3oc(=O)oc3C)c2n1Cc1ccc(-c2ccccc2-c2noc(O)n2)cc1, the activity change, negative = inhibition was -28.5%. Nc1nc(=O)n([C@H]2C[C@H](O)[C@@H](CO)O2)cc1F gave an activity change, negative = inhibition of -95.3%. With CCC(=O)NS(=O)(=O)c1ccc(-c2c(-c3ccccc3)noc2C)cc1 the activity change, negative = inhibition was -22.2% and -23.1%. For CCCCCCCCCCCC1=C(O)C(=O)C=C(O)C1=O, the Potency was “inactive”. For COC(=O)N(C)c1c(N)nc(-c2nn(Cc3ccccc3F)c3ncccc23)nc1N, the Potency was “inactive”. Compound C[C@H](O)[C@H](O)[C@H]1CNc2nc(N)[nH]c(=O)c2N1 has an activity change, negative = inhibition of -28%. In the case of CN1CC[C@@H](c2c(O)cc(O)c3c(=O)cc(-c4ccc(C(F)(F)F)cc4Cl)oc23)[C@@H]1CO, the activity change, negative = inhibition is reported as -12.4%.

System: CRL-7250
Assay: qHTS assay to identify novel small-molecules to repurpose for Merkel cell carcinoma treatment (AID 1296009); note: nearly all actives have a fitted effect of over 60% in size
Conditions: MCC and control cell lines, CellTiter-Glo viability, 72 h; series mostly up to 92 µM
Method in brief: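 Cells were treated for 72 hr at 37 degree celsius with compounds in 8- or 11-point dose response. Viability was read by CellTiter-Glo luminescence, normalized to no-cell (cytotoxicity) and DMSO controls.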
With CCN(CC)CCOCCOC(=O)C(CC)(CC)c1ccccc1 the Potency was “inactive”. With CCC(=O)c1cc(-c2ccc(Cl)cc2)n(-c2ccc(S(N)(=O)=O)cc2)c1C the Potency was “inactive”. In the case of COc1ccc2c3c1O[C@H]1C[C@@H](O)C=C[C@@]31CCN(C)C2, the Potency is reported as “inactive”. For CC1(C)Cc2c(sc(NC(=S)NC(=O)c3ccccc3)c2C(=O)O)CO1, the Potency was “inactive”. In the case of CCc1c(Cl)c(O)c(Cl)c(O)c1C(=O)O[C@H]1[C@H](O)[C@H](OC)[C@H](OC/C2=C\C=C\C[C@H](O)/C(C)=C\[C@H](CC)[C@@H](O[C@@H]3OC(C)(C)[C@@H](OC(=O)C(C)C)[C@H](O)[C@@H]3O)/C(C)=C/C(C)=C/C[C@@H]([C@@H](C)O)OC2=O)O[C@@H]1C, the Potency is reported as “inactive”. In the case of CC(=O)OC(C)(C)/C=C/C(=O)[C@](C)(O)[C@H]1C(O)C[C@@]2(C)[C@@H]3CC=C4[C@@H](C=C(O[C@@H]5O[C@H](CO)[C@@H](O)[C@H](O)[C@H]5O)C(=O)C4(C)C)[C@]3(C)C(=O)C[C@]12C (some centres undefined), the Potency is reported as “inactive”. For Cc1c(C)n(Cc2ccc(-c3ccccc3C(=O)O)cc2)c2ccc(C(=O)N[C@@H](C)c3ccc([N+](=O)[O-])cc3)cc12, the Potency was “inactive”. For CCOC(=O)[C@H]1O[C@@H]1C(=O)N[C@@H](CC(C)C)C(=O)NCCC(C)C, the Potency was “inactive”. In the case of CCCCCOc1ccc(-c2cc(-c3ccc(C(=O)N[C@H]4C[C@@H](O)[C@@H](O)NC(=O)C5[C@@H](O)[C@@H](C)CN5C(=O)C([C@H](O)CC(N)=O)NC(=O)C([C@H](O)[C@@H](O)c5ccc(O)c(OS(=O)(=O)O)c5)NC(=O)C5C[C@@H](O)CN5C(=O)C([C@@H](C)O)NC4=O)cc3)no2)cc1 (stereo partly drawn) (X2-[Orn(4R-OH,5R-OH)][ξThr(3R)][ξPro(4R-OH)][ξhTyr(3S-OH,4S-OH,3'-OSO3H)][ξGln(3R-OH)][X3]; lactam 1-C), the Potency is reported as “inactive”. In the case of Cc1onc(-c2ccccc2)c1C(=O)N[C@@H]1C(=O)N2[C@@H]1SC(C)(C)[C@@H]2C(=O)O, the Potency is reported as “inactive”. In the case of C[C@]12CC[C@@H]3c4ccc(OC(=O)c5ccccc5)cc4CC[C@H]3[C@@H]1CC[C@@H]2O, the Potency is reported as “inactive”. With Cn1ncc2cc(-c3cnc(N)c(Cl)c3N3CCC4(CCNC4=O)CC3)ccc21 the Potency was “inactive”. For Cn1nc(C(C)(C)C)cc1C(=O)N[C@@H](Cc1cccc(Cl)c1)C(=O)NCC#N, the Potency was “inactive”. In the case of C[C@@H]1O[C@@H](O[C@H]2[C@H](OC(=O)[C@]34CCC(C)(C)C[C@H]3C3=CCC5[C@@]6(C)C[C@H](O)[C@H](O[C@@H]7O[C@H](CO)[C@@H](O)[C@H](O)[C@H]7O)[C@@](C)(CO)C6[C@H](O)C[C@@]5(C)[C@]3(C)C[C@H]4O)OC[C@H](O)[C@@H]2O)[C@H](O)[C@H](O)[C@H]1O[C@@H]1OC[C@@H](O)[C@H](O[C@H]2OC[C@](O)(CO)[C@H]2O)[C@H]1O (some centres undefined), the outcome is reported as “inactive [at 9.27 µM]”. With c1cc(OCCN2CCCCC2)cc(-c2n[nH]c3ccc(-c4ncn[nH]4)cc23)c1 the Potency was “inactive”. With CCOc1nc2cccc(C(=O)OCc3oc(=O)oc3C)c2n1Cc1ccc(-c2ccccc2-c2noc(O)n2)cc1 the Potency was “inactive”. In the case of Nc1nc(=O)n([C@H]2C[C@H](O)[C@@H](CO)O2)cc1F, the Potency is reported as “inactive”. With COc1ccccc1OCCN1CC(COc2cccc3[nH]c4ccccc4c23)OCC1=O (centres undefined) the Potency was “inactive”. For CCC(=O)NS(=O)(=O)c1ccc(-c2c(-c3ccccc3)noc2C)cc1, the Potency was “inactive”. For CC(=O)O[C@]1(C(C)=O)CC[C@H]2[C@@H]3C=C(Cl)C4=CC(=O)[C@@H]5C[C@H]5[C@]4(C)[C@@H]3CC[C@@]21C, the Potency was “inactive”. With Cc1[nH]c(/C=C2\C(=O)Nc3ccc(S(=O)(=O)N(C)c4cccc(Cl)c4)cc32)c(C)c1C(=O)N1CCN(C)CC1 the Potency was “inactive”. With CCCCCCCCCCCC1=C(O)C(=O)C=C(O)C1=O the Potency was “inactive”. With COC(=O)N(C)c1c(N)nc(-c2nn(Cc3ccccc3F)c3ncccc23)nc1N the Potency was “inactive”. For CN1CCC(c2cn(C)c3ccc(OS(=O)(=O)c4c(F)cccc4F)cc23)CC1, the Potency was “inactive”. For CC(C)c1ccc2c(c1)CCC1[C@](C)(C(=O)O)CCC[C@]21C (some centres undefined), the Potency was “inactive”. In the case of CC=CCC(C)C(O)C1C(=O)NC(CC)C(=O)N(C)CC(=O)N(C)C(CC(C)C)C(=O)NC(C(C)C)C(=O)N(C)C(CC(C)C)C(=O)NC(C)C(=O)NC(C)C(=O)N(C)C(CC(C)C)C(=O)N(C)C(CC(C)C)C(=O)N(C)C(C(C)C)C(=O)N1C (centres undefined), the Potency is reported as “inactive”. With C[C@H](O)[C@H](O)[C@H]1CNc2nc(N)[nH]c(=O)c2N1 the Potency was “inactive”. In the case of CN1CC[C@@H](c2c(O)cc(O)c3c(=O)cc(-c4ccc(C(F)(F)F)cc4Cl)oc23)[C@@H]1CO, the Potency is reported as “inactive”. For CCc1ccc(Cc2ccc3c(c2)[C@]2(OC3)O[C@H](CO)[C@@H](O)[C@H](O)[C@H]2O)cc1, the Potency was “inactive”. For CN(C)CCOc1cc(-c2cn[nH]c2)ccc1NC(=O)C1COc2ccccc2O1 (centres undefined), the Potency was “inactive”. For CCCSc1nc(N[C@@H]2C[C@H]2c2ccc(F)c(F)c2)c2nnn([C@@H]3C[C@H](OCCO)[C@@H](O)[C@H]3O)c2n1, the Potency was “inactive”. For CC1=C2C(=O)O[C@@H](c3ccoc3)[C@]2(C)CCC1, the Potency was “inactive”. With CC1(C)OC(=O)C(OCC2CC2)=C1c1ccc(S(C)(=O)=O)cc1 the Potency was “inactive”. In the case of COc1ccc(CN2CCN(CCCSc3cc(C(C)(C)C)c(O)c(C(C)(C)C)c3)CC2)c(OC)c1OC, the outcome is reported as “inactive [at 9.27 µM]”. With C[C@@H]1O[C@@H](O[C@H]2[C@H](OC(=O)[C@]34CCC(C)(C)C[C@H]3C3=CCC5[C@@]6(C)CC[C@H](O[C@@H]7O[C@H](CO[C@@H]8OC[C@H](O)[C@H](O)[C@H]8O)[C@@H](O)[C@H](O)[C@H]7O)C(C)(C)C6CC[C@@]5(C)[C@]3(C)C[C@H]4O)OC[C@@H](O)[C@@H]2O)[C@H](O)[C@H](O[C@@H]2OC[C@](O)(CO)[C@H]2O)[C@H]1O[C@@H]1OC[C@H](O)[C@H](O[C@@H]2OC[C@@H](O)[C@H](O)[C@H]2O)[C@H]1O (some centres undefined) the outcome was “inactive [at 9.27 µM]”. For NC(=O)c1ccc2nc(-c3ccc(Oc4ccc(Cl)cc4)cc3)[nH]c2c1, the Potency was “inactive”. For O=C(Nc1ccccc1)Nc1ccc(-c2ccc(C(=O)[C@H]3CCC[C@H]3C(=O)O)cc2)cc1, the Potency was “inactive”. In the case of COc1ccccc1OCCNCC(O)CCOc1cccc2[nH]c3ccccc3c12 (centres undefined), the Potency is reported as “inactive”. For CCc1cccc(CC)c1-n1c(C=C(C)C)c(C(=O)N2CCNCC2)cc(-c2nc(-c3ccc(C(F)(F)F)cc3)cs2)c1=O, the Potency was “inactive”. With CN(C)S(=O)(=O)c1ccc(NC(=S)N2CCC(C(O)(c3ccccc3)c3ccccc3)CC2)cc1 the Potency was “inactive”.
